Assay results reported in PubChem BioAssay (NCATS).
Values without a mark were called inactive. Calls of active or inactive are those of the source. How the calls were made is not given here.

What follows are compounds tested on HIV-1 nucleocapsid protein NCp7 (binding to TG oligonucleotide) (assay: HIV Nucleocapsid (AID 346;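 further: potency is for inhibitors that block NC binding and lower polarization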)). Conditions: HIV-1 NC / fluorescein-TGTGTGTG probe, fluorescence polarization.
In short: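 HIV-1 NC (100 nM) binding to fluorescein-labelled ssDNA TG4xF (10 nM) in Hepes pH 7.5, 250mM NaCl, 1uM ZnCl2, TCEP and 2-mercaptoethanol; compounds pin-transferred, 1 hr room temperature, fluorescence polarization read on CCD imager.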
Potency means the concentration at half of the fitted maximal effect.

SMILES	Potency
CCNc1ncc2nc(-c3cc(F)cc(F)c3)c(=O)n(C3CC3)c2n1	> 20 µM
CN(C)Cc1ccccc1-c1cncnc1NCc1ccccc1	> 20 µM
N#Cc1ccc(CN2CC[C@@]3(CCCN(C(=O)c4ccncc4)C3)C2)cc1	> 20 µM
COCCNc1ncnc2ccc(-c3cccnc3)cc12	> 20 µM
Cc1nc2cnc(N(C)C)nc2n(C2CC2)c1=O	> 20 µM
CN1CCN(c2nc(-c3cccc(NS(C)(=O)=O)c3)nc3ccccc23)CC1	> 20 µM
COc1ncc2nc(-c3ccccc3)c(=O)n(Cc3cccs3)c2n1	> 20 µM
CN(C)C(=O)c1ccc(-c2nc(NCc3cccs3)c3ccccc3n2)cc1	> 20 µM
O=S(=O)(c1ccccc1)N1CCC[C@@]2(CCN(Cc3nccs3)C2)C1	> 20 µM
COc1ccccc1CNc1ncncc1-c1ccccc1C(F)(F)F	> 20 µM
COCCn1c(=O)c(-c2cccc(C#N)c2)nc2cnc(Oc3ccccc3)nc21	> 20 µM
O=c1c(-c2ccc(Cl)cc2)nc2cncnc2n1Cc1ccccc1Cl	> 20 µM
COc1cccc(-c2cncnc2NCCc2cnc[nH]2)c1	> 20 µM
COc1ccc(-c2nc3cnc(Nc4cccc(OC)c4)nc3n(Cc3cccs3)c2=O)cc1	0.247 µM (active)
O=c1c(CCc2ccccc2)nc2cncnc2n1-c1ccccc1	> 20 µM
Cc1nc2cnc(N(C)C)nc2n(-c2ccccc2)c1=O	> 4 µM
CC(C)CN1CC[C@@]2(CCCN(C(=O)c3csnn3)C2)C1	> 20 µM
N#Cc1ccc(CN2CCCC3(CCN(C(=O)c4ccco4)CC3)C2)cc1	> 20 µM
COc1ccc2[nH]cc(CCNc3cc(-c4c(C)noc4C)ncn3)c2c1	> 20 µM
N#CCCn1c(=O)c(-c2cc(F)cc(F)c2)nc2cnc(OCc3ccccc3)nc21	> 20 µM

SMILES	Potency
O=C(c1cnccn1)N1CCC[C@@]2(CCN(c3ccccc3)C2)C1	> 20 µM
O=c1c(-c2ccc(F)cc2)nc2cnc(N3CCOCC3)nc2n1C1CC1	> 20 µM
COC(=O)N1CCC[C@@]2(CCN(C(=O)Nc3ccccc3)C2)C1	> 20 µM
COc1cccc(Nc2ncc3nc(-c4cc(F)cc(F)c4)c(=O)n(C[C@H]4CCCO4)c3n2)c1	> 20 µM
c1cc(NC2CC2)nc(-c2ccoc2)n1	> 20 µM
Fc1ccc(Nc2ncncc2-c2ccccc2C(F)(F)F)cc1	> 20 µM
O=C(Nc1cccc(F)c1)N1CC[C@@]2(CCCN(C(=O)c3cccc(F)c3)C2)C1	> 20 µM
COc1ccc2[nH]cc(CCNc3ncncc3-c3ccccc3OC)c2c1	> 20 µM
Cn1cccc1C(=O)N1CCC2(CC1)CCN(c1ncccn1)CC2	> 20 µM
FC(F)(F)c1ccccc1-c1nc(NC2CC2)c2ccccc2n1	> 20 µM
Cc1noc(C)c1-c1ccc2ncnc(NC3CCNCC3)c2c1	> 20 µM
COc1ccc(CNc2ncnc3ccc(-c4ccc(C(=O)N(C)C)cc4)cc23)c(OC)c1	> 20 µM
O=C(c1csnn1)N1CCC2(CCN(Cc3ccccc3)CC2)CC1	> 20 µM
Cc1noc(C)c1-c1ccc2ncnc(N3CCC(C(=O)O)CC3)c2c1	> 20 µM
O=c1cnc2cnc(Oc3cccc(Cl)c3)nc2n1CCc1ccccc1	> 20 µM
COc1ccc2[nH]cc(CCNc3ccnc(-c4c(C)noc4C)n3)c2c1	> 20 µM
COCCn1c(=O)c(-c2cc(F)cc(F)c2)nc2cncnc21	> 20 µM
COc1cccc(-c2nc(N3CCNCC3)c3ccccc3n2)c1	> 20 µM
Cc1cnc(CNc2ccnc(-c3ccc(C(=O)N(C)C)cc3)n2)cn1	> 20 µM
